From PubChem BioAssay AID645 (SRMLSC, 2007)
About 450 (0.69%) of roughly 65,000 compounds were called active.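 Rule for the calls: active = HER2 level under 5% of the carrier-only control; inconclusive = no clear call, values can overlap the other calls; inactive = the rest.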 Many of the other results were omitted from the sample, so actives are more common in it than they were.

biological target: Receptor tyrosine-protein kinase erbB-2 (Homo sapiens) (UniProt P04626); assay: inhibitors of Her2 protein expression, primary screen, SKBR-3 cells, AlphaScreen, 66K library (AID 645); conditions: SKBR-3 HER2 protein level, 18-24 h, at 10 µM, active compounds read low;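 note: 100% = DMSO carrier and 0% = 500 nM PU-H71 HSP90 inhibitor; lower value means stronger loss of Her2 protein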
Sequence (P04626 whole entry, looked up): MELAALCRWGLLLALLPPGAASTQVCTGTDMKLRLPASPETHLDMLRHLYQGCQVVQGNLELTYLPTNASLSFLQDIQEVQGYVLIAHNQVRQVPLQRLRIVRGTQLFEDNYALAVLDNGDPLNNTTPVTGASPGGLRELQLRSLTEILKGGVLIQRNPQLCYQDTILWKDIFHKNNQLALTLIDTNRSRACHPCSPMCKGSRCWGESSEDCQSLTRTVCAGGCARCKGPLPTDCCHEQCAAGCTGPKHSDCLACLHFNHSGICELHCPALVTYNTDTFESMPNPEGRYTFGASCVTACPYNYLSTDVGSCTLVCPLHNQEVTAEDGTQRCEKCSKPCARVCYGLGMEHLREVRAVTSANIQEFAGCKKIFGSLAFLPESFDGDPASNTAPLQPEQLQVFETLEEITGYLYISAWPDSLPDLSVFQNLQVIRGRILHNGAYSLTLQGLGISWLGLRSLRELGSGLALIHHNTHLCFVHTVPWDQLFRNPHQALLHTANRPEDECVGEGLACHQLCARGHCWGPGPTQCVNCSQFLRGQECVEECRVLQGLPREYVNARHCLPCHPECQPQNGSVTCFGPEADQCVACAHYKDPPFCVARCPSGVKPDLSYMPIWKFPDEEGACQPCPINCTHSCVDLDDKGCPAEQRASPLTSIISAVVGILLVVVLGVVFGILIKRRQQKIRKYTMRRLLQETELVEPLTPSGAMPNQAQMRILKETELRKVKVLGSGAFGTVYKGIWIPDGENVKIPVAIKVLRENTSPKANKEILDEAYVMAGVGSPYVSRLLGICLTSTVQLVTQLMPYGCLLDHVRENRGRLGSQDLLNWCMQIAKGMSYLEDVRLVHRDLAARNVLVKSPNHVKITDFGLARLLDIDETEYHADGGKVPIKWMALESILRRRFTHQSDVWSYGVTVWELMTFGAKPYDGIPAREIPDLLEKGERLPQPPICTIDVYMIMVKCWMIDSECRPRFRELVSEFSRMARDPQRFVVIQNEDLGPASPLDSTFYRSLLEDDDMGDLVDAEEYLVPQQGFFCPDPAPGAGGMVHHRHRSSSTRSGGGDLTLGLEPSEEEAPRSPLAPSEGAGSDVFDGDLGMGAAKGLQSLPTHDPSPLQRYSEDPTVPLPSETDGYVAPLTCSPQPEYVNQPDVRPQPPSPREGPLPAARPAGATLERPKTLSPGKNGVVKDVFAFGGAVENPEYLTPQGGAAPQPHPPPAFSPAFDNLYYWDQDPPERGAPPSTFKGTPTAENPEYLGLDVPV

HER2 level % of control, active:
CCCC1C(c2ccccc2)C(C#N)(C#N)C2(C#N)CC1(N)NC2=O (stereo unspecified) -19.3%
c1ccc2cc(OCCN3CCCC3)ccc2c1 -25.1%

HER2 level % of control, inactive:
CCOc1ccc(OCc2ccc(C(=O)Nc3cccc(C)n3)o2)cc1 68.1%
CC(=O)NC1=NC(=O)CS1 76.7%
COC(=O)Nc1c(C)n(C)n(-c2ccccc2)c1=O 89.1%
Cc1ccc(CCNC(=O)C2CCN(S(=O)(=O)N3CCCC3)CC2)cc1 107%
Brc1ccc(OCCn2ccnc2)cc1 109%
COc1cc(C2C(C(=O)c3ccc(C)o3)=C(O)C(=O)N2Cc2cccnc2)ccc1O (stereo unspecified) 154%
CCN(CC)S(=O)(=O)c1ccc(NC(=O)CN(c2cccc(F)c2)S(C)(=O)=O)cc1 152%
COCC(C)N=CC1=C(O)CC(C)(C)CC1=O (stereo unspecified) 118%
Cc1cc(C)nc(SCc2ccccc2C#N)n1 112%
CCC(=O)NC(=Nc1nc2ccccc2s1)NC(=O)CC 76%
c1cc(-n2cnnn2)ccc1NC1=NCCC1 92.1%
COc1ccccc1CNC(=O)Cn1cc2c(n1)CCCC2 95.6%
CCCCNC(=O)c1c[nH]c2ccc(S(=O)(=O)Nc3ccc(OCC)cc3)cc2c1=O 54.9%
Cc1cc(OCCN2CCCC2)ccc1C(C)C 63%
CCOC(=O)c1c(NC(=O)CCC(=O)NCc2ccco2)sc2c1CCCC2 104%
CC1(C)CC(O)C(CCC(O)c2ccccc2)C(C)(C)N1 (stereo unspecified) 89.8%
CC(C)(C)NC(=O)Cn1nnc(-c2ccccc2Cl)n1 75.9%
COCCOC(=O)C1=C(C)NC(=O)NC1c1ccc(Cl)cc1 (stereo unspecified) 95.6%
CS(=O)(=O)N(CC(=O)N1CCN(Cc2ccc3c(c2)OCO3)CC1)c1ccc2c(c1)OCO2 100%
O=C(c1ccco1)N1CCN(C(=O)C2CC(c3ccc(F)cc3)=NO2)CC1 (stereo unspecified) 57.7%
Cc1ccc(N2CCN(S(=O)(=O)N(C)C)CC2)cc1Cl 105%
CCN(CC)CCCN1C(=O)C(=O)/C(=C(/O)c2c(C)nc3ccccn23)C1c1ccc(C)o1 (stereo unspecified) 90.1%
CCCCCCC(=O)N(O)C1CC(=O)N(c2ccccc2)C1=O (stereo unspecified) 81.1%
N#Cc1c(NC(=O)CSc2nc3ccccc3c(=O)n2Cc2ccco2)sc2c1CCCC2 70.4%
